From the supplement of paper PMC6411743
± gives the standard deviation of the averaged measurements. Of roughly 6,500 targets only a part is listed; those with the largest changes were picked by preference.

Compound: Nc1ncnc2c1ncn2[C@@H]1O[C@H](COP(=O)(O)OP(=O)(O)OP(=O)(O)O)[C@@H](O)[C@H]1O [adenosine triphosphate]
Assay: NP40-soluble protein abundance relative to vehicle (solubility fold change) (ratio); higher = more soluble protein in presence of ATP
In short: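 Crude Jurkat lysate, prepared by Dounce homogenisation, was exposed to eight concentrations from 0.1 to 10 mM for 10 min at room temperature and then 3 min at 37 °C. Solubilisation used 0.8% NP40 with benzonase for 60 min at 4 °C, followed by ultracentrifugation and TMT labelling of the supernatant for LC-MS/MS. After vsn normalisation of intensities, each value is the fold change against the detergent-processed vehicle within each replicate, across three independent experiments.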

Sequence of UniProt Q01082 (Q01082 whole entry): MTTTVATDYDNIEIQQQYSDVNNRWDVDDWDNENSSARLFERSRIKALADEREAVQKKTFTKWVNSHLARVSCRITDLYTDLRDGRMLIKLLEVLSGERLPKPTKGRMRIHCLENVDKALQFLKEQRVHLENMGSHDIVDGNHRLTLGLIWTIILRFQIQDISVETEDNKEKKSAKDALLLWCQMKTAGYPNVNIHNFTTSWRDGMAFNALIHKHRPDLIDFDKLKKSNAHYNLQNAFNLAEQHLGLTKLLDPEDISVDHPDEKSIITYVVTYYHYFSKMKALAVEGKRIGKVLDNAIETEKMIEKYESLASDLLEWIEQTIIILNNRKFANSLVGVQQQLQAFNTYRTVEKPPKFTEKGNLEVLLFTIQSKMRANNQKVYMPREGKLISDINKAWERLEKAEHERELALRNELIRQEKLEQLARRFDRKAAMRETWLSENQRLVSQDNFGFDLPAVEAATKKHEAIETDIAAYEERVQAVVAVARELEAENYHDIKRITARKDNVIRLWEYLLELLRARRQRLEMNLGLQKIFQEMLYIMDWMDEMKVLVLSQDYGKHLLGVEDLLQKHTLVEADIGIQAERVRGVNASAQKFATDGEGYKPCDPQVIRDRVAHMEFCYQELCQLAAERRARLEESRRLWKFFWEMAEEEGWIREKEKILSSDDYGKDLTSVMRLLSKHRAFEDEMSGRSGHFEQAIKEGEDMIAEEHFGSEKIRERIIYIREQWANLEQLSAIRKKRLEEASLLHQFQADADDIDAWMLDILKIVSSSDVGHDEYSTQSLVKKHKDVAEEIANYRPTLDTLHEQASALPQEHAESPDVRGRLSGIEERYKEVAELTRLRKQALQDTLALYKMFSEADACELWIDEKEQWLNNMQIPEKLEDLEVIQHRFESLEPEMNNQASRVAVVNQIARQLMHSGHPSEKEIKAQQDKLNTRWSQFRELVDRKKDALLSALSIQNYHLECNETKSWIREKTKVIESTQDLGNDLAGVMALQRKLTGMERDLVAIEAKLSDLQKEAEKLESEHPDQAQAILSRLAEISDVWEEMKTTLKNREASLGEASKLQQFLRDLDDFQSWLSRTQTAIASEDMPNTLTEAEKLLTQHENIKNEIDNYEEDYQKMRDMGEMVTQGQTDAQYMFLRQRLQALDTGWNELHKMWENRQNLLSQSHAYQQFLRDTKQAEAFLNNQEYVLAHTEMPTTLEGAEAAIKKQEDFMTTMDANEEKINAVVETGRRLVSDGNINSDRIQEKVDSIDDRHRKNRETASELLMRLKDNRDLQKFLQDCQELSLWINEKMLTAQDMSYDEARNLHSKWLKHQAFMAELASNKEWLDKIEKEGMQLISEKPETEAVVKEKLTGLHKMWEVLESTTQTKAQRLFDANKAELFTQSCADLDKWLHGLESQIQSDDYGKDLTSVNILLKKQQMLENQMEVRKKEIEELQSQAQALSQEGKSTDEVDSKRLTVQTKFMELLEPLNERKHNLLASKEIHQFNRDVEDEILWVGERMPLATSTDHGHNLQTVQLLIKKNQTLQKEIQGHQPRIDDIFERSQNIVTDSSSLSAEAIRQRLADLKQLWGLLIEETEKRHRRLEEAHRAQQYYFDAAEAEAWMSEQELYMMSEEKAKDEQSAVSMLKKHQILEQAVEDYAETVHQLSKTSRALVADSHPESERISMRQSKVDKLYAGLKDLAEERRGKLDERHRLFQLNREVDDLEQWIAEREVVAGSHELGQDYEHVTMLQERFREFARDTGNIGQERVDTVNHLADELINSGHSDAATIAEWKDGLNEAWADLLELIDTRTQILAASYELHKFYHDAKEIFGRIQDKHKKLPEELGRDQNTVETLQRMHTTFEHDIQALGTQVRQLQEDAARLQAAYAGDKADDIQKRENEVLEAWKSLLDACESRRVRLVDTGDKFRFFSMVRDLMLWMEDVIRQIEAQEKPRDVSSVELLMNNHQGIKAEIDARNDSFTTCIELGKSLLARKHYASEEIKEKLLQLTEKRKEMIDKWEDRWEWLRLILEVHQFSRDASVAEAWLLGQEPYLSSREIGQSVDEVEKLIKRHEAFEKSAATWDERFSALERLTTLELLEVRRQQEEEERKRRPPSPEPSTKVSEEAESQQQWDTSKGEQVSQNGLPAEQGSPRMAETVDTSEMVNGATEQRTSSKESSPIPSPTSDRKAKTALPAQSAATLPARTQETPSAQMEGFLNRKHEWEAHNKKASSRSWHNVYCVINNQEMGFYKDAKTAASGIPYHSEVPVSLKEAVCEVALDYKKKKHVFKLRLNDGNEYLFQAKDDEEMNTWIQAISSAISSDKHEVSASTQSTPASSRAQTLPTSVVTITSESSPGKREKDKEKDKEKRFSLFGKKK
Sequence of UniProt O95786 (O95786 whole entry): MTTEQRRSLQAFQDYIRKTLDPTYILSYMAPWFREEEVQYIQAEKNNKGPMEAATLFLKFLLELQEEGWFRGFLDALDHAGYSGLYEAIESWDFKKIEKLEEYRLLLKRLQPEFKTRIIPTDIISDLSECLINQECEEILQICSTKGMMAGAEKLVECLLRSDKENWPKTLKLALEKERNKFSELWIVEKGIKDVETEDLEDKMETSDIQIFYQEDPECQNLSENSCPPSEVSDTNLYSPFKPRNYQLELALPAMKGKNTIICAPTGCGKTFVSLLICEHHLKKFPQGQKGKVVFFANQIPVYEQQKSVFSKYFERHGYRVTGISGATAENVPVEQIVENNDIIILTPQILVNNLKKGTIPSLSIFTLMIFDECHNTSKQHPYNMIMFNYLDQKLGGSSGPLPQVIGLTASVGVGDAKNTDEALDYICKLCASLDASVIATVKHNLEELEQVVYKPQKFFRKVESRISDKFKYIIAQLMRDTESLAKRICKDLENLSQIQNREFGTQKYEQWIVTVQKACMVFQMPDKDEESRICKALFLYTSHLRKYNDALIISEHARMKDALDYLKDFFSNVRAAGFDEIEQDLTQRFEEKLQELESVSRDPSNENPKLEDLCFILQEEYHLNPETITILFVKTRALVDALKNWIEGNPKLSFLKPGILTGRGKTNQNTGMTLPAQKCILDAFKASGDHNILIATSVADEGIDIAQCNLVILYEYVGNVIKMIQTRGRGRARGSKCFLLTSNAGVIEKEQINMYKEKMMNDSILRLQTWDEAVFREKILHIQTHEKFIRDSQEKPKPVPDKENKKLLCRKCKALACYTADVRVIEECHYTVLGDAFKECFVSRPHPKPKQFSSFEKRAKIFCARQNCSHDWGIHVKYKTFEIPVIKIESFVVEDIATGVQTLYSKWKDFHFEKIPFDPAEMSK
Sequence of UniProt P09012 (P09012 whole entry): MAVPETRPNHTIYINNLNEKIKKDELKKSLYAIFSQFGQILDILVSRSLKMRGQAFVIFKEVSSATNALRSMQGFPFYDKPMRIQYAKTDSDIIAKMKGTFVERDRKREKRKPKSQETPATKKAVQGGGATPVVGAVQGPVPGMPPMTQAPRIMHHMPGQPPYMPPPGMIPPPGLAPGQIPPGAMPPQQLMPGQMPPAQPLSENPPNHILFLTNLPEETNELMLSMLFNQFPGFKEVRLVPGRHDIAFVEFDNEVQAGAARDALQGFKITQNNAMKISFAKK

Target	NP40-soluble protein abundance (concentration: 1mM)	NP40-soluble protein abundance (concentration: 2mM)	NP40-soluble protein abundance (concentration: 4mM)	NP40-soluble protein abundance (concentration: 6mM)	NP40-soluble protein abundance (concentration: 8mM)	NP40-soluble protein abundance (concentration: 10mM)
DDX58 (UniProt O95786)	1.06 ± 0.097	1.03 ± 0.063	1 ± 0.05	0.978 ± 0.078	1.03 ± 0.056	1.01 ± 0.055
SNRPA (UniProt P09012)	1.01 ± 0.067	0.989 ± 0.09	0.973 ± 0.093	0.984 ± 0.1	0.992 ± 0.032	0.97 ± 0.006
UniProt Q01082|Q01082-3	0.887 ± 0.029	0.899 ± 0.014	0.928 ± 0.03	1.05 ± 0.037	1.04 ± 0.06	1.07 ± 0.048
